{
  "source": "PubChem BioAssay (NCI)",
  "note": "“And” between values parts separate entries of the source, which are not always exact repeats. Equal entries are not always repeated. Compounds without any hit were thinned out: in the full panel of roughly 83,000, 20% have a hit.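 The test compound was applied at a single concentration to cells in 96-well plates for 48 hours, and percent growth was recorded.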 The source made the active and inactive calls. Rule for the calls: active = growth percent below 10; inactive = the rest.",
  "data": [
    {"tested_on": "UACC-62 melanoma", "assay": "NCI-60 one-dose screen, 48 h (100 = growth as untreated, 0 = no growth, -100 = all killed)", "settings": "10 µM unless noted", "values": [
      {"smiles": "COc1ccc(C2c3cc4c(c(OC)c3CC3OCC(=O)C32)OCO4)cc1OC", "note": "(stereo unspecified)", "growth": "26% [100 µM] (inactive) and 3.65% [100 µM] (active)"},
      {"smiles": "COC(=O)C(/C(=N/NC(N)=O)C(=O)Nc1ccc(C)cc1)c1nc2ccc([N+](=O)[O-])cc2[nH]c1=O", "note": "(stereo unspecified)", "growth": "61.4% [100 µM] (inactive) and 23.2% [100 µM] (inactive)"},
      {"smiles": "N#CC1(C#N)C2CCCCC23OC(=N)C1(C#N)C(c1ccco1)O3", "note": "(stereo unspecified)", "growth": "-50.9% [100 µM] (active)"},
      {"smiles": "N#CC(=S)Nc1ccc(F)cc1", "growth": "8.57% [100 µM] (active) and 0.965% [100 µM] (active)"},
      {"smiles": "CNC(=S)/C(=N\\Nc1nc[nH]c1C(N)=O)C(N)=S", "growth": "-8.08% [100 µM] (active) and 0.0251% [100 µM] (active)"},
      {"smiles": "CCC(c1ccc(N(C)C)cc1)C1NC(=S)NC1=O", "note": "(stereo unspecified)", "growth": "20.7% [100 µM] (inactive) and 17.1% [100 µM] (inactive)"},
      {"smiles": "O=C(Nc1cccc(NC(=O)C(=O)C2CCC3=C(Sc4ccccc4N3)C2=O)n1)C(=O)C1CCC2=C(Sc3ccccc3N2)C1=O", "note": "(stereo unspecified)", "growth": "50.7% [100 µM] (inactive) and -46.3% [100 µM] (active)"},
      {"smiles": "COC(=O)c1cnn2c1n[n+]([O-])c1ccccc12", "growth": "72.4% [100 µM] (inactive) and -65.7% [100 µM] (active)"},
      {"smiles": "COc1ccc2nc(NC(=O)/C(C#N)=C/c3ccccc3)sc2c1", "growth": "36.9% [100 µM] (inactive) and 15.8% [100 µM] (inactive)"},
      {"smiles": "O=c1c2ccccc2nc(-c2ccccc2)n1/N=C/c1ccccc1[N+](=O)[O-]", "growth": "54.7% [100 µM] (inactive) and 24.5% [100 µM] (inactive)"},
      {"smiles": "O=C1c2ccccc2-c2c1c1ccccc1c(=O)n2-c1cccnc1", "growth": "35.8% [100 µM] (inactive) and 0.376% [100 µM] (active)"},
      {"smiles": "COc1cc(-c2nc(SC)nc3c2CCc2ccccc2-3)cc(OC)c1OC", "growth": "42.6% [100 µM] (inactive) and 23.7% [100 µM] (inactive)"},
      {"smiles": "C[C@]12CC[C@@H]3c4ccc(OS(N)(=O)=O)cc4CC[C@H]3[C@@H]1CCC2=O", "growth": "9.29% [100 µM] (active) and 48.3% [100 µM] (inactive)"},
      {"smiles": "Clc1ccc(C2C3COc4ccccc4C3=NN2c2ccccc2)cc1", "note": "(stereo unspecified)", "growth": "37.4% [100 µM] (inactive) and 0.301% [100 µM] (active)"},
      {"smiles": "COc1cc(Oc2c(C)c(Cl)c(OC)c(Cl)c2OC)c2c(c1Cl)COC2=O", "growth": "-38% [100 µM] (active) and -9.28% [100 µM] (active)"},
      {"smiles": "CC1OC(Oc2c(-c3cc(O)c(O)c(O)c3)oc3cc(O)cc(O)c3c2=O)C(O)C(O)C1O", "note": "(stereo unspecified)", "growth": "59.6% [100 µM] (inactive) and -60.3% [100 µM] (active)"}
    ]}
  ]
}
